# From PubChem BioAssay (NCI)
# About 83,000 compounds went through this panel and 20% of them were active in at least one assay; those are over-represented in the sample as a whole.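 Method: cells in 96-well plates; compound added at one concentration; 48 h incubation; percent growth measured; values under 10 scored active.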 Values without a mark were called inactive. The source made the active and inactive calls.
# Columns and labels:
# Experiment in all cases: NCI-60 one-dose screen, 48 h (100 = growth as untreated, 0 = no growth, -100 = all killed)
# Conditions in all cases: 10 µM unless noted
# [1] = system: T-47D breast
# [2] = system: BT-549 breast
# [3] = system: MDA-MB-435 melanoma
# [4] = system: SW-620 colon
# [5] = system: MCF7 breast
# [6] = system: HCT-116 colon
# [7] = system: HCC-2998 colon
# [8] = system: KM12 colon
Structure (SMILES),growth [1],growth [2],growth [3],growth [4],growth [5],growth [6],growth [7],growth [8]
Cc1cc(N2CCN(C)CC2)nc(NCc2cc(Nc3ccnc4cc(Cl)ccc34)ccc2F)n1,-56.1% (active),30.4%,-43.6% (active),-18.6% (active),-9.33% (active),-45.3% (active),-12.7% (active),12.7%
CCN(CC)c1ccc(/C=N\NC(=O)c2cccc(Nc3ccnc(C(F)(F)F)c3)c2)c(O)c1,15.1%,28.8%,15.4%,35.4%,16.1%,26.5%,60.1%,23%
N#C/C(=C\c1ccc(Cl)cc1Cl)C(=O)Nc1ncc(Cc2ccc(Cl)c(Cl)c2)s1,58.5%,111%,60.8%,62.6%,84%,78.5%,87%,80.1%
C=C(CO)[C@@H]1CC[C@]2(COC3CCCCO3)CC[C@]3(C)[C@H](CC[C@@H]4[C@@]5(C)C=C(C=O)C(=O)C(C)(C)[C@@H]5CC[C@]43C)[C@@H]12 (stereo partly drawn),-80.3% (active),-88.6% (active),-83.9% (active),-64.6% (active),-73.2% (active),-89.3% (active),-87.5% (active),-43% (active)
COc1cc(Nc2c3ccc(Cl)cc3nc3ccc(OC)cc23)c2ncccc2c1,48.6%,56.2%,65.6%,45.7%,40.3%,26%,44.8%,39.3%
CC(C)=CC(=O)N[C@@H]1CC2CCC3C(CC[C@@]4(C)C3CC[C@@H]4C(C)N(C)C)[C@@]2(C)C[C@@H]1O (stereo partly drawn),22.3%,66.1%,12.6%,28.2%,33.9%,27.1%,52%,38.2%
C=C1C(=O)O[C@H]2[C@H]1CC/C(CNC(=O)c1cc3ccccc3[nH]1)=C\CC[C@@]1(C)O[C@@H]21,-42.2% (active),-79.8% (active),-37.2% (active),-57.4% (active),-56.7% (active),-84% (active),-75.5% (active),-38.4% (active)
O=C(/C=C/c1cccc(Cl)c1)c1cccc(OCCCCOc2cccc(C(=O)/C=C/c3cccc(Cl)c3)c2)c1,75.8%,92.6%,70.9%,75.1%,12.6%,-13.7% (active),85.5%,70.5%
Brc1ccc(-c2cnc3nonc3n2)cc1,69.7%,115%,3.37% (active),77.6%,28.2%,60%,91.3%,78.2%
CC1(C)CC2=C3C=C[C@@H]4[C@@]5(C)CC[C@H](O)C(C)(C)[C@@H]5CC[C@@]4(C)[C@]3(C)CC[C@@]2(C(=O)O)CC1=O,42.2%,36.7%,39.4%,43.8%,31.9%,12.8%,70.3%,42.6%
Cc1ccc(C)c(-n2c(-c3ccc(Br)cc3)csc2=NC(=O)c2ccccc2F)c1,41.3%,28.7%,67.2%,69.6%,59.1%,22.9%,117%,60.8%
C#CCn1cnc2c(Nc3cccc(NC(=O)CCl)c3)ncnc21,34.7%,35.1%,22.6%,20.6%,14.1%,12.9%,77.6%,37.7%
COc1cc2cc(Oc3ccc(NC(=O)Nc4ccccc4)cc3)c(C)nc2cc1OCCN1CCCCC1,88%,86.8%,61.8%,70.3%,31.9%,11.1%,73%,42.4%
COc1cc2cc(NCc3ccc(OC(F)F)cc3)nc(C)c2cc1OC,71.1%,71.8%,68.4%,47.9%,86.1%,37.3%,78.2%,82.8%
O=C(/C=C/C12c3ccccc3C(c3ccccc31)C1C(=O)NC(=O)C12)c1ccccn1 (stereo not drawn),9.45% (active),11%,-23.7% (active),-1.62% (active),10.4%,-65% (active),16.5%,1.06% (active)
O=C(Nc1ccc(F)cc1)Nc1ccccc1CNc1nc(Nc2ccc(OCCN3CCCC3)cc2)ncc1Cl,100%,84.9%,16.3%,27.8%,32.5%,21.8%,48.6%,49.6%

Structure (SMILES),growth [1],growth [2],growth [3],growth [4],growth [5],growth [6],growth [7],growth [8]
CCN=C1C=CC(=C(c2ccc(N(C)C)cc2)c2ccc(N(C)C)cc2)c2ccccc21,-22.8% (active),-35.2% (active),-35.2% (active),-9.44% (active),-9.8% (active),-51.6% (active),-40.8% (active),-86.1% (active)
CCN1C(=O)N(CC)C2C1NN=c1s/c(=C\c3ccccc3Br)c(=O)n12 (stereo not drawn),85.5%,16.3%,-15.7% (active),20.3%,13.6%,6.2% (active),10.7%,10.3%
O=c1[nH]c(-c2ccc(Cl)cc2)cn1-c1ccc(-n2cc(-c3ccc(Cl)cc3)[nH]c2=O)cc1,89.1%,110%,98.8%,102%,99.8%,101%,106%,106%
COC(=O)C1=Nc2ccc(F)cc2/C1=C\c1sc(Nc2ccc(O)cc2)nc1O,62.4%,35%,0.954% (active),65.9%,22%,64%,79.3%,49.5%
COc1ccc2c(c1)c(-c1ccc(-c3cn(C)c4ccc(OC)cc34)[nH]1)cn2C,-51.2% (active),-28.1% (active),41.8%,-48.6% (active),38.9%,4.08% (active),-3.55% (active),9.21% (active)
N#Cc1nc(-c2ccc(F)cc2)oc1S(=O)(=O)N1CCN(c2ccc(F)cc2)CC1,85.8%,103%,86.8%,19%,40.9%,46.7%,109%,102%
O=C(CCCCNC(=O)c1cc(=O)c(O)co1)Nc1ccccc1,34.6%,98.4%,98.1%,45.8%,66.1%,30%,110%,99.7%
CC[C@H](Nc1nc(N)nc(C)c1C#N)c1nc2cccc(NCCCCCC(=O)NO)c2c(=O)n1-c1ccccc1,1.28% (active),39.4%,64.1%,68.3%,31.5%,71.3%,87%,80.3%
CCOC(=O)c1n[nH]n2c1nc(=O)c1cnn(C)c12,96.5%,133%,105%,108%,92.8%,114%,100%,95.7%
COc1cc(/C=C/c2cc(/C=C/c3ccc(O)c(OC)c3)n(C(=O)Nc3ccc(F)cc3)n2)ccc1O,31.1%,-8.33% (active),-2.32% (active),10.5%,9.49% (active),4.95% (active),6.92% (active),2.44% (active)
CCOC(=O)c1ccc2c(c1)c1c(C)c3ccncc3c(C)c1n2C,-3.13% (active),21.1%,3.03% (active),0.329% (active),1.8% (active),0.263% (active),4.25% (active),0.78% (active)
O=C(CSc1nnc2sc(Nc3cccc(Cl)c3)nn12)c1ccc(F)cc1,76.4%,97.8%,100%,99%,90.4%,85.8%,103%,95.8%
CCOC(=O)C/C(=N\Nc1cc(=O)[nH]c2ccc(Cl)cc12)C(=O)OCC,102%,99.3%,102%,93.8%,96.5%,100%,97.4%,102%
COc1ccc(/C=C/C(=O)c2cc3c(N)c(C(=O)Nc4ccccc4C)sc3nc2C)cc1,39.9%,29.7%,-39.6% (active),14.9%,9.36% (active),14.7%,15.4%,10.6%
Cn1cc(-c2nc(-c3c[nH]c4ccncc34)cs2)c2cc(Br)ccc21,-54.1% (active),84.2%,-81.4% (active),-71.8% (active),-72.4% (active),-89.7% (active),-68.9% (active),-83.8% (active)
